# Laboratory results from PubChem BioAssay.
# Activity calls are given as the source filed them.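 How the source made its calls: active means compounds killing one labelled cell type while sparing the other, by normalised counts and ratio limits, not self-fluorescent; inactive means the rest.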
# Assay: EMT-state selective cytotoxicity in co-culture – imaging, PC-3E GFP, TEM4-18 mCherry, primary screen (AID 1345086);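 further: cells exposed to compound for 72 h before imaging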;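 on red/green cell ratio (normalised): normalised mesenchymal count divided by normalised epithelial count so high means epithelial killing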
# Details: PC-3E GFP / TEM4-18 mCherry co-culture, imaging cell counts; at 1 µM; actives lie on both sides; counts scaled to control wells, 1 = unselective
row,Compound,red/green cell ratio (normalised)
1,CN(C)CCC(c1ccccc1)c1ccccn1 (stereo not given),1.11 (inactive)
2,O=C(O)CCC(=O)c1ccc(-c2ccccc2)cc1,1.07 (inactive)
3,CC(=O)Oc1ccc(C(c2ccc(OC(C)=O)cc2)c2ccccn2)cc1,0.85 (inactive)
4,CC(C)(Oc1ccc(CCNC(=O)c2ccc(Cl)cc2)cc1)C(=O)O,1.21 (inactive)
5,CCN(CC)CCNC(=O)c1ccc(NC(C)=O)cc1,1.26 (inactive)
6,C=C1c2cccc(O)c2C(O)=C2C(=O)[C@]3(O)C(O)=C(C(N)=O)C(=O)[C@@H](N(C)C)[C@@H]3[C@@H](O)[C@H]12,0.93 (inactive)
7,O=C(O)c1cc(O)c(O)c(O)c1,0.96 (inactive)
8,CCn1cc(C(=O)O)c(=O)c2cc3c(cc21)OCO3,1.09 (inactive)
9,Cc1nnc(SCC2=C(C(=O)O)N3C(=O)[C@@H](NC(=O)Cn4cnnn4)[C@H]3SC2)s1,0.96 (inactive)
10,CN1CCC(=C2c3ccccc3Sc3ccccc32)CC1,1.08 (inactive)
11,CCCCCCCCCCCCCCCCOP(=O)([O-])OCC[N+](C)(C)C,0.8 (inactive)
12,CNC1(C)C2CCC(C2)C1(C)C (stereo not given),0.89 (inactive)
13,CCC(=O)O[C@H]1[C@H](O[C@@H]2[C@@H](C)[C@H](O[C@H]3C[C@@](C)(OC)[C@@H](O)[C@H](C)O3)[C@@H](C)C(=O)O[C@H](CC)[C@@](C)(O)[C@H](O)[C@@H](C)C(=O)[C@H](C)C[C@@]2(C)O)O[C@H](C)C[C@@H]1N(C)C,1.04 (inactive)
14,O=C(O)c1ccccc1OP(=O)(O)O,0.9 (inactive)
15,C/C=C1\[C@H]2C=C(C)C[C@]1(N)c1ccc(=O)[nH]c1C2,1.22 (inactive)
16,CCCCOc1ccc(OCCCN2CCOCC2)cc1,0.85 (inactive)
17,CC(=O)Nc1ccccc1,1.11 (inactive)
18,COc1cc(C(=O)NCc2ccc(OCCN(C)C)cc2)cc(OC)c1OC,0.88 (inactive)
19,O=C1c2c(O)cccc2Cc2cccc(O)c21,0.95 (inactive)
20,Cc1ccsc1/C=C/C1=NCCCN1C,1.28 (inactive)

row,Compound,red/green cell ratio (normalised)
1,CC(CN(C)C)CN1c2ccccc2CCc2ccccc21 (stereo not given),1.03 (inactive)
2,C[n+]1cc2c3c(ccc2c2ccc4cc5c(cc4c21)OCO5)OCO3,1.2 (inactive)
3,CCOC(=O)NNc1nncc2ccccc12,0.96 (inactive)
4,CO[C@@]1(NC(=O)C(C(=O)O)c2ccc(O)cc2)C(=O)N2C(C(=O)O)=C(CSc3nnnn3C)CO[C@@H]21 (stereo not given in full),0.93 (inactive)
5,O=C(O)[C@@H]1[C@H]2C[C@H]3c4[nH]c5ccccc5c4CCN3C[C@@H]2CC[C@@H]1O,1.08 (inactive)
6,CCCc1ncc(C[n+]2ccccc2C)c(N)n1,0.95 (inactive)
7,CCN(CC)C(=O)N1CCN(C)CC1,1.18 (inactive)
8,NC(=O)NC1NC(=O)NC1=O (stereo not given),1.05 (inactive)
9,CC(=O)OC(C)C[N+](C)(C)C (stereo not given),1.16 (inactive)
10,Nc1ccc(C(=O)O)cc1,1 (inactive)
11,C=CCc1ccccc1OCC(O)CNC(C)C (stereo not given),1 (inactive)
12,Oc1cccc(O)c1,1.34 (inactive)
13,Nc1nccs1,0.78 (inactive)
14,COc1ccc2cc1Oc1ccc(cc1)C[C@H]1c3c(cc4c(c3Oc3cc5c(cc3OC)CCN(C)[C@@H]5C2)OCO4)CCN1C,0.85 (inactive)
15,CCN(CC)CCNC(=O)c1cc(S(C)(=O)=O)ccc1OC,1.26 (inactive)
16,NC(=NCCCCCCN=C(N)/N=C(\N)Nc1ccc(Cl)cc1)/N=C(\N)Nc1ccc(Cl)cc1,1.05 (inactive)
17,Cc1[nH]c(C)c(Cl)c(=O)c1Cl,0.99 (inactive)
18,Cc1ccc(C(=O)c2ccc(CC(=O)O)n2C)cc1,0.9 (inactive)
19,Cc1ccc(C(C)C)cc2c(C)ccc1-2,0.74 (inactive)
20,CCN(CCCCOC(=O)c1ccc(OC)c(OC)c1)C(C)Cc1ccc(OC)cc1 (stereo not given),1.1 (inactive)

# Same assay, conditions: PC-3E GFP / TEM4-18 mCherry co-culture, imaging cell counts; measured here: epithelial PC-3E GFP cell survival; at 1 µM
row,Compound,normalised cell number
1,CN(C)CCC(c1ccccc1)c1ccccn1 (stereo not given),0.86
2,O=C(O)CCC(=O)c1ccc(-c2ccccc2)cc1,1.07
3,CC(=O)Oc1ccc(C(c2ccc(OC(C)=O)cc2)c2ccccn2)cc1,1.24
4,CC(C)(Oc1ccc(CCNC(=O)c2ccc(Cl)cc2)cc1)C(=O)O,1.03
5,CCN(CC)CCNC(=O)c1ccc(NC(C)=O)cc1,0.89
6,C=C1c2cccc(O)c2C(O)=C2C(=O)[C@]3(O)C(O)=C(C(N)=O)C(=O)[C@@H](N(C)C)[C@@H]3[C@@H](O)[C@H]12,0.85
7,O=C(O)c1cc(O)c(O)c(O)c1,1.14
8,CCn1cc(C(=O)O)c(=O)c2cc3c(cc21)OCO3,1.15
9,Cc1nnc(SCC2=C(C(=O)O)N3C(=O)[C@@H](NC(=O)Cn4cnnn4)[C@H]3SC2)s1,1.16
10,CN1CCC(=C2c3ccccc3Sc3ccccc32)CC1,1.03
11,CCCCCCCCCCCCCCCCOP(=O)([O-])OCC[N+](C)(C)C,1.32
12,CNC1(C)C2CCC(C2)C1(C)C (stereo not given),1.09
13,CCC(=O)O[C@H]1[C@H](O[C@@H]2[C@@H](C)[C@H](O[C@H]3C[C@@](C)(OC)[C@@H](O)[C@H](C)O3)[C@@H](C)C(=O)O[C@H](CC)[C@@](C)(O)[C@H](O)[C@@H](C)C(=O)[C@H](C)C[C@@]2(C)O)O[C@H](C)C[C@@H]1N(C)C,1.08
14,O=C(O)c1ccccc1OP(=O)(O)O,1.17
15,C/C=C1\[C@H]2C=C(C)C[C@]1(N)c1ccc(=O)[nH]c1C2,0.97
16,CCCCOc1ccc(OCCCN2CCOCC2)cc1,1.15
17,CC(=O)Nc1ccccc1,1.06
18,COc1cc(C(=O)NCc2ccc(OCCN(C)C)cc2)cc(OC)c1OC,1.34
19,O=C1c2c(O)cccc2Cc2cccc(O)c21,1.25
20,Cc1ccsc1/C=C/C1=NCCCN1C,1.08

row,Compound,normalised cell number
1,CC(CN(C)C)CN1c2ccccc2CCc2ccccc21 (stereo not given),1.32
2,C[n+]1cc2c3c(ccc2c2ccc4cc5c(cc4c21)OCO5)OCO3,0.84
3,CCOC(=O)NNc1nncc2ccccc12,0.94
4,CO[C@@]1(NC(=O)C(C(=O)O)c2ccc(O)cc2)C(=O)N2C(C(=O)O)=C(CSc3nnnn3C)CO[C@@H]21 (stereo not given in full),1.2
5,O=C(O)[C@@H]1[C@H]2C[C@H]3c4[nH]c5ccccc5c4CCN3C[C@@H]2CC[C@@H]1O,0.89
6,CCCc1ncc(C[n+]2ccccc2C)c(N)n1,1.35
7,CCN(CC)C(=O)N1CCN(C)CC1,1.2
8,NC(=O)NC1NC(=O)NC1=O (stereo not given),1.06
9,CC(=O)OC(C)C[N+](C)(C)C (stereo not given),0.97
10,Nc1ccc(C(=O)O)cc1,1.02
11,C=CCc1ccccc1OCC(O)CNC(C)C (stereo not given),1.2
12,Oc1cccc(O)c1,0.71
13,Nc1nccs1,1.25
14,COc1ccc2cc1Oc1ccc(cc1)C[C@H]1c3c(cc4c(c3Oc3cc5c(cc3OC)CCN(C)[C@@H]5C2)OCO4)CCN1C,0.93
15,CCN(CC)CCNC(=O)c1cc(S(C)(=O)=O)ccc1OC,0.93
16,NC(=NCCCCCCN=C(N)/N=C(\N)Nc1ccc(Cl)cc1)/N=C(\N)Nc1ccc(Cl)cc1,0.89
17,Cc1[nH]c(C)c(Cl)c(=O)c1Cl,1
18,Cc1ccc(C(=O)c2ccc(CC(=O)O)n2C)cc1,1.11
19,Cc1ccc(C(C)C)cc2c(C)ccc1-2,1.25
20,CCN(CCCCOC(=O)c1ccc(OC)c(OC)c1)C(C)Cc1ccc(OC)cc1 (stereo not given),0.88
